From PubChem BioAssay AID743255 (National Center for Advancing Translational Sciences (NCATS), 2014) come the findings set out here.

About 910 (0.23%) of roughly 390,000 compounds were called active. Entries that show only a call come without a potency. Another 5% or so got no clear call; they are omitted. The call rests on the fitted dose curve; in most records, active means well fitted inhibition curve with a large enough effect; inconclusive means small, poorly fitted or top-dose-only effect; inactive means no such curve, though single readings can be large or run the other way. The full list was thinned out, with actives kept by preference.
Potency means the concentration at half of the fitted maximal effect.

Sequence of Ubiquitin carboxyl-terminal hydrolase 1 (Homo sapiens) (O94782 whole entry, looked up): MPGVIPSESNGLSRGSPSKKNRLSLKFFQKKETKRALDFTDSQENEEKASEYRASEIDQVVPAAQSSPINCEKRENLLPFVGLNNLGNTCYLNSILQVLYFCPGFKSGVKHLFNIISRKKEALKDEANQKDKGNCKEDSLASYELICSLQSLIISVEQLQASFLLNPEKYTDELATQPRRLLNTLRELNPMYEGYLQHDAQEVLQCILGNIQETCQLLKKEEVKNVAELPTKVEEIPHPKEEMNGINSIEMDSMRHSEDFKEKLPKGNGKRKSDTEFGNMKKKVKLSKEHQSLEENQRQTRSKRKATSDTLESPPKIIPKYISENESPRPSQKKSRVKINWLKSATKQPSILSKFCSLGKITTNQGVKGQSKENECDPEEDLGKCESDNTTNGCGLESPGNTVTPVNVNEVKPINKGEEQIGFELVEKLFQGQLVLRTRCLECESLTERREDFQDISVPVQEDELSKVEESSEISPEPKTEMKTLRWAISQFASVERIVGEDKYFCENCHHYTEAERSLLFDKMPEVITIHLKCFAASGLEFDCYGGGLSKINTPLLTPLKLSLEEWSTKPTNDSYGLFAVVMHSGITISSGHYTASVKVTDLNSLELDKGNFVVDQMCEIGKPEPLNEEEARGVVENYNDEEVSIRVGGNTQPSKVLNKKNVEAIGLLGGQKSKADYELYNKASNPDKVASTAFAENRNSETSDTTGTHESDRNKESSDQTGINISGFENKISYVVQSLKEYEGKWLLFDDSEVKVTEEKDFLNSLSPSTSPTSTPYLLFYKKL

The target of the test is Ubiquitin carboxyl-terminal hydrolase 1 (Homo sapiens) (UniProt O94782). The test can be described thus: Inhibitors of USP1/UAF1: Primary Screen. Further: nearly all actives have a fitted effect of over 60% in size. Particulars: recombinant USP1/UAF1, Ub-Rhodamine cleavage fluorescence; series mostly up to 57.1 µM. The text has this:
Deubiquitinating enzymes (DUBs) are a class of enzymes that can cleave isopeptide bond formed between the C-terminal carboxylate of ubiquitin and a lysine side-chain amino group on the target protein. Among them, ubiquitin specific proteases (USPs) constitute the largest DUB family. Human USPs are emerging as promising targets for pharmacological intervention because of their connection to a number of human diseases, including prostate, colon and breast cancer (1, 2), pediatric acute lymphoblastic leukemia (3), and familial cylindromatosis (4). The advantage of inhibiting USPs lies in the potential specificity of therapeutic intervention that can lead to better efficacy and reduce nonspecific side effects. In a collaboration between the University of Delaware and the NIH Chemical Genomics Center, a high-throughput screen assay was developed to screen for USP1/UAF1 inhibitors. This miniaturized assay has a fluorescent read-out and is used to screen the NIH Molecular Libraries Small Molecule Repository (MLSMR) in order to identify a small molecule that inhibits USP1. NIH Chemical Genomics Center [NCGC] NIH Molecular Libraries Probe Centers Network [MLPCN] MLPCN Grant: DA030552 Assay Submitter (PI): Zhihao Zhuang, University of Delaware 1. Priolo, C., et al. (2006) The isopeptidase USP2a protects human prostate cancer from apoptosis. Cancer Res 66, 8625-8632 2. Popov, N., et al. (2007) The ubiquitin-specific protease USP28 is required for MYC stability. Nat Cell Biol 9, 765-774 3. De Pitta, C., et al. (2005) A leukemia-enriched cDNA microarray platform identifies new transcripts with relevance to the biology of pediatric acute lymphoblastic leukemia. Haematologica 90, 890-898 4. Kovalenko, A., et al. (2003) The tumour suppressor CYLD negatively regulates NF-kappaB signalling by deubiquitination. Nature 424, 801-805
3 microliters of reagents (buffer in columns 3 and 4 as negative control and 1nM USP1/UAF1 complex in columns 1, 2, and 5-48) are dispensed into Greiner black solid bottom 1536-well assay plates. Compounds are then transferred via Kalypsys pin tool equipped with 1536-pin array (10nl slotted pins, V&P Scientific, San Diego, CA). Following an incubation step of 15 min at room temperature, 1ul of Ub-Rho substrate (150nM final concentration) is added to initiate the reaction. The plates are immediately centrifuged at 1000 rpm for 15 seconds, and subsequently transferred to a ViewLux high-throughput CCD imager (PerkinElmer) wherein kinetic measurements of fluorescence are acquired using 480 nm excitation/540 nm emission filter set (6 reads every 60 seconds, see Table 1). All reagents are diluted in an assay buffer consisting of 50mM HEPES (pH 7.8), 0.5mM EDTA, 0.1 mg/ml BSA, 1mM TCEP, and 0.01% Tween-20.
For the molecule `Cc1c(C(=O)N2CCCC2)oc2c1-c1nn(CC(=O)NCc3ccc(OC(C)C)cc3)cc1CC2`, the Potency entry was “inactive”. Under `O=C(NCC(c1cccnc1)N1CCc2ccccc21)c1cccc(C(F)(F)F)c1` (configuration not stated) stands “inactive”; under `Oc1ccc(N=Cc2sc3ccccc3c2Cl)cc1`, 25.1 µM (active); under `Cc1ccc(Cl)cc1N1CCN(C(=O)c2cccn3c(=O)c4cc(Cl)ccc4nc23)CC1`, “inactive”. As to `CCOC(=O)CNC(=O)c1cc2c(=O)n3cccc(C)c3nc2s1`, the Potency entry was “inactive”. The result for `COC(=O)c1cc(NC(=O)CCc2c(C)nc3c4c(C)cc(C)nc4nn3c2C)cc(C(=O)OC)c1` reads “inactive”; that for `Brc1ccc(C2=CC(c3ccco3)n3ncnc3N2)cc1` (configuration not stated), 31.6 µM (active). Under `COCCNC(=O)c1cc(-c2cccc(Cl)c2)on1` stands “inactive”. The result for `COc1cccc(C(=O)Nc2ccc3oc(-c4ccc5ccccc5c4)nc3c2)c1` reads “inactive”; that for `Cc1ccc2c(c1)N(C(=O)Nc1ccc(Br)cc1F)CCO2`, “inactive”; that for `COc1cc(OC)c(OC)cc1/C=C/c1nc2ccccc2c(=O)n1-c1ccc(Br)c(C)c1`, “inactive”.

On to `CCCN1CCc2nc(N3CCN(C)CC3)ncc2C1`, for which the Potency result is “inactive”.

Turning to `CCSc1nnc(NC(=O)c2cc(=O)c3cc(C)c(C)cc3o2)s1`, the Potency result is “inactive”. On to `CC1=C(C(=O)OCC(C)C)C(c2ccc(OCc3ccccc3)cc2)N2C(=O)CCSC2=N1` (configuration not stated), for which the Potency entry was “inactive”.

Turning to `COc1ccccc1NC(=O)c1cc(S(=O)(=O)NCCc2ccccc2)ccc1F`, the Potency result was “inactive”. For the molecule `CCOc1cc(C(=O)NCCc2csc3nc(-c4ccc(C)cc4)nn23)cc(OCC)c1OCC`, the Potency entry is “inactive”.

On to `COc1ccc(-c2nc(Cn3c(=O)cc(C)c4c(C)nn(-c5ccccc5)c43)c(C)o2)c(OC)c1`, for which the Potency result is “inactive”. The result for `COc1ccccc1NC(=O)c1sc2nc(C)c(C(=O)Nc3ccc(Cl)cc3)c(-c3ccc(Br)cc3)c2c1N` reads “inactive”. As to `Cc1ccc(OC(=O)CSc2nnc(-c3cccs3)o2)cc1`, the Potency entry is “inactive”. Under `CCc1nc(-c2cc(S(=O)(=O)N3CCN(c4ccc(OC)cc4)CC3)ccc2OC)no1` stands “inactive”; under `Cc1ccc(CCNC(=O)c2nnc(Cc3cccc(F)c3)o2)cc1`, “inactive”. The result for `CCCN(CCC)c1nc2c(C)cccn2c(=O)c1/C=C1/SC(=S)N(Cc2ccco2)C1=O` reads “inactive”. The result for `CCOc1ccccc1C(=O)NC1(C(F)(F)F)C(=O)Nc2c1c(=O)[nH]c(=O)n2-c1ccc(F)cc1` (configuration not stated) reads “inactive”; that for `COc1ccc(-n2nc(C(=O)NCCc3ccc(Cl)cc3)c3c4ccccc4n(C)c3c2=O)cc1Cl`, “inactive”.

Regarding `Cc1ccc(Cl)cc1N(C)C(=O)C1CCCN(c2ncnc3onc(-c4ccc(F)cc4)c23)C1` (configuration not stated), the Potency result is “inactive”.

Take `COc1ccc(CCNC(=O)c2cc3cccc4c3n2CC(C)S4)c(OC)c1OC` (configuration not stated): the Potency result was “inactive”. The result for `Cc1cccc(N2CCN(C(=O)CCSCc3ccccc3F)CC2)c1C` reads “inactive”; that for `Cc1ccc(-c2nn(-c3ccccc3)cc2/C=C2\SC(=S)N(CCCCCC(=O)O)C2=O)o1`, 7.08 µM (active). Under `CC(=O)N1C(=O)/C(=C2\SC(=S)N(NC(=O)c3ccc(O)cc3)C2=O)c2ccccc21` stands 3.98 µM (active); under `Cc1ccccc1CNC(=O)CCc1cn(Cc2ccccc2C)c2ccccc12`, “inactive”; under `COc1ccc(C(=O)c2oc3ccccc3c2NC(=O)COc2cccc(C)c2)cc1`, “inactive”. Regarding `COc1ccc(Cc2nc3ccc(C(=O)NCc4ccc(OC)cc4OC)cc3o2)cc1`, the Potency result is “inactive”.

In the case of `COc1ccc(-n2c(=O)c3c(c4cc(OC)ccc4n3C)n(Cc3cccc(C)c3)c2=O)cc1`, the Potency entry is “inactive”. On to `CCN(Cc1ccccc1)C(=O)c1cn(-c2cccc(OC)c2)c(=O)c2ccccc12`, for which the Potency result is “inactive”. Under `COc1ccc(OC)c2sc(N3CCN(C(=O)C4COc5ccccc5O4)CC3)nc12` (configuration not stated) stands “inactive”.

As for `C#CCOCCOCCOCCNc1nc(N2CCN(C(=O)C([C@@H](C)CC)n3cc(C(N)COC(=O)C(F)(F)F)nn3)CC2)nc(N2CCN(C(=O)[C@H](CCCCN)n3cc(C(N)CC(C)C)nn3)CC2)n1` (some centres not stated), the Potency entry is “inactive”.

Regarding `CCOC(=O)c1c(NC(C)=O)c2c3c(sc2n1Cc1c(C)cc(C)cc1C)CCCC3`, the Potency entry is “inactive”. The result for `O=C(CCl)N(Cc1cccc([N+](=O)[O-])c1)c1cccc(Cl)c1` reads “inactive”; that for `CCCN(CCC)C(=O)C1CCCN(c2ncnc3c2nc2n3CCCCC2)C1` (configuration not stated), “inactive”; that for `C#CCOCCOCCOCCNc1nc(N2CCOCC2)nc(N2CCN(C(=O)[C@H](Cc3ccc(O)cc3)n3cc(CCO)nn3)CC2)n1`, “inactive”. Under `CC(=O)N(C1=C(Cl)C(=O)c2ccccc2C1=O)c1ccc(C(=O)O)cc1` stands 14.1 µM (active); under `COc1ccc(CCNC(=O)c2nn(C)c3c2CSc2ccccc2-3)cc1OC`, “inactive”. The result for `CN(C)S(=O)(=O)c1ccc(C(=O)N(Cc2cccnc2)c2nc3c(F)cc(F)cc3s2)cc1` reads “inactive”.

Take `CCN1C(=O)c2ccccc2S(=O)c2ccc(C(=O)NCc3ccc(F)cc3)cc21` (configuration not stated): the Potency entry is “inactive”.

As for `O=C(CSCc1cnn(-c2ccccc2)c1-n1cccc1)NCc1ccccc1Br`, the Potency entry was “inactive”. The result for `CC1(OC(=O)C2CCCC2)C(=O)C=C2C=C(c3ccc(C#N)cc3)OC=C2C1=O` (configuration not stated) reads 31.6 µM (active); that for `CCOC(=O)c1ccc(Nc2cc3ccccc3c(=O)[nH]2)cc1`, 17.8 µM (active); that for `CCS(=O)(=O)c1nc(S(=O)(=O)c2ccc(C)cc2)c(NCc2ccc(Cl)cc2)s1`, “inactive”. Under `CCOC(=O)c1c(NC(=O)/C=C/c2ccc(OC)cc2)sc2c1CCC(C)C2` (configuration not stated) stands “inactive”; under `Cc1c(NC(=O)Nc2ccc(F)c(Cl)c2)c(=O)n(-c2ccccc2)n1C`, “inactive”.

As for `COc1ccc([N+](=O)[O-])cc1C1NN=C(c2cccc3ccccc23)S1` (configuration not stated), the Potency entry is “inactive”.

On to `Cc1cccc(N2CCN(C(=O)Cn3ncc4c5ccccc5n(C)c4c3=O)CC2C)c1` (configuration not stated), for which the Potency result is “inactive”. The result for `Nc1ccc2nc3c(=O)[nH]c(=S)[nH]c3nc2c1` reads 28.2 µM (active); that for `Cc1ccc(-c2cnc(NCc3ccc(C(C)C)cc3)n2C)cc1`, “inactive”. Under `COC(=O)c1ccc(NC(=O)c2cc(S(=O)(=O)N3CCC(C)CC3)cn2C)cc1` stands “inactive”; under `CCOC(=O)C1CCCN(C(=O)c2ccc3c(c2)sc2nc(-c4ccc(CC)cc4)cn23)C1` (configuration not stated), “inactive”. The result for `CCOc1ccc(CCNC(=O)c2cc3c(=O)n(C)c4ccccc4c3n2C)cc1` reads “inactive”.
